# Source: PMC5700166
# Numbering of substitutions follows the chain as printed.
# Legend:
# Assay in all cases: protein-binding microarray (PBM); PBM: ~300 nM protein, 6 mM HEPES pH 7.8, 80 mM KCl, 0.5 mM EDTA, 0.5 mM EGTA, 6% glycerol, 35 ng/ul poly-dIdC, 1% milk, 1 h, room temperature; Ap Aiptasia and Nv Nematostella (sea anemones) / Co Capsaspora / Aq Amphimedon (sponge) / Dm Drosophila / Hu human; RHD is the Rel homology domain; high values mean tight binding
# Settings in all cases: dsDNA, one strand shown
# GST-Ap-NF-kB RHD = target: T1, GST-Ap-NF-kB RHD (Exaiptasia pallida (Aiptasia), UniProt A0A913YAJ5 2-422)
# T1 sequence: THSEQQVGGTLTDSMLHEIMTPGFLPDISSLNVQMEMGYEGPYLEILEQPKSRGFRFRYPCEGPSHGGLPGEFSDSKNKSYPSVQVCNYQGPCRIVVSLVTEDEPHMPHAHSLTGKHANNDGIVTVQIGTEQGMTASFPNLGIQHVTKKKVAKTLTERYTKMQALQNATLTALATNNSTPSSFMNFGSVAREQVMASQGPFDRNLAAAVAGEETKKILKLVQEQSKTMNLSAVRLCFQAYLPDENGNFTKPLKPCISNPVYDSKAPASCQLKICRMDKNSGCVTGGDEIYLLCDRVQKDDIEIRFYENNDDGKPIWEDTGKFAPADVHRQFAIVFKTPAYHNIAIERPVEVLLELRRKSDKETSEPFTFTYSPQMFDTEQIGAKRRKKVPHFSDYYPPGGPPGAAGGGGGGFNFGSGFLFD
# [1] = target: T2, GST-Nv-NF-kB (Cys allele) (Nematostella vectensis, UniProt E5G601 2-411)
# T2 sequence: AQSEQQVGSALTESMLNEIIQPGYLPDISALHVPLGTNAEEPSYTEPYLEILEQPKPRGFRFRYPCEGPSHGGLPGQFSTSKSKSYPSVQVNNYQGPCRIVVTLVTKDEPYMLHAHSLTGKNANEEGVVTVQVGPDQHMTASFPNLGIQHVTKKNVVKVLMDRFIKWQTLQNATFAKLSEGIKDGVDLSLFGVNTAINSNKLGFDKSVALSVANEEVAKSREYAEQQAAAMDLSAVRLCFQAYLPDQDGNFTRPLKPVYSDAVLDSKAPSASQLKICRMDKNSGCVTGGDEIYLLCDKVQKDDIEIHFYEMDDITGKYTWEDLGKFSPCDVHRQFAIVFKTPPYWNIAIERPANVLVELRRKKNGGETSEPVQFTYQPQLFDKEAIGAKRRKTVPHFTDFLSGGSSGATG
# [2] = target: T3, GST-Nv-NF-kB (Ser allele) (Nematostella vectensis, UniProt A7UNT2 2-411)
# T3 sequence: T2 sequence with Q21R, C66S, S207N, E215Q, V217A, E225K, A268E, D399E
# GST-Co-NF-kB = target: T4, GST-Co-NF-kB (Capsaspora owczarzaki, UniProt F1ARL5 200-546)
# T4 sequence: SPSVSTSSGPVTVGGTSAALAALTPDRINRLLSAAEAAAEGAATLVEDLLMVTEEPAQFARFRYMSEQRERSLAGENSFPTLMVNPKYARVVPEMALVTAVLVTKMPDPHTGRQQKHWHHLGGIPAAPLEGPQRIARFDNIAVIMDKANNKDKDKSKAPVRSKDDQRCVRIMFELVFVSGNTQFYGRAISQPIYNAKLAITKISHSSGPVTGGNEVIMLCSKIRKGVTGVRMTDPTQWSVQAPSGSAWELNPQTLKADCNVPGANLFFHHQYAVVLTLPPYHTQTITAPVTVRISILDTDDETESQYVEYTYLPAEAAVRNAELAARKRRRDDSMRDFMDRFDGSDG
# GST-Dm-Relish = target: T5, GST-Dm-Relish (Drosophila melanogaster, UniProt Q94527 99-473)
# T5 sequence: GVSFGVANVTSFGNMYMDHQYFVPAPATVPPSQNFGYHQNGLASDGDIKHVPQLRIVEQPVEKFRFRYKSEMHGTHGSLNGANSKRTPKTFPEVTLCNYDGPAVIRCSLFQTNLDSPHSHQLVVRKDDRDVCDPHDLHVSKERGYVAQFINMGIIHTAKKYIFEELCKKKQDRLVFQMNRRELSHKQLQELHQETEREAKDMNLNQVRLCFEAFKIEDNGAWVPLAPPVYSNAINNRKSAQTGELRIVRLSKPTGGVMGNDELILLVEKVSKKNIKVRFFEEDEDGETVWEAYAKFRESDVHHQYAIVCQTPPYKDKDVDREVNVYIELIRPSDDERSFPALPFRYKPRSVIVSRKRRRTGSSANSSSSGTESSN
# GST-Aq-NF-kB = target: T6, GST-Aq-NF-kB (Amphimedon queenslandica, UniProt A9Y5G7 2-389)
# T6 sequence: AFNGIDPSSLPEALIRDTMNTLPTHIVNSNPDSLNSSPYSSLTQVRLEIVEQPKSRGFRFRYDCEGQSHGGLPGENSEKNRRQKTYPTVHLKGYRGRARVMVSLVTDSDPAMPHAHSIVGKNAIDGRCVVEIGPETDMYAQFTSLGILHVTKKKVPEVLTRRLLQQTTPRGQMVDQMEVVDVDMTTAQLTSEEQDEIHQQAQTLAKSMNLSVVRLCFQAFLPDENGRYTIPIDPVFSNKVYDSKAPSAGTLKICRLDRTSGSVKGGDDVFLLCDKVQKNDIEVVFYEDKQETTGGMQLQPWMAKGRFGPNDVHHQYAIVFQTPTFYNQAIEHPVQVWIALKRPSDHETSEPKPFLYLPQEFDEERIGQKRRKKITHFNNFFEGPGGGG
# GST-Hu-p50 = GST-Hu-p50 (Homo sapiens, UniProt P19838 7-356)
# GST-Hu-p50, sequence (P19838 7-356): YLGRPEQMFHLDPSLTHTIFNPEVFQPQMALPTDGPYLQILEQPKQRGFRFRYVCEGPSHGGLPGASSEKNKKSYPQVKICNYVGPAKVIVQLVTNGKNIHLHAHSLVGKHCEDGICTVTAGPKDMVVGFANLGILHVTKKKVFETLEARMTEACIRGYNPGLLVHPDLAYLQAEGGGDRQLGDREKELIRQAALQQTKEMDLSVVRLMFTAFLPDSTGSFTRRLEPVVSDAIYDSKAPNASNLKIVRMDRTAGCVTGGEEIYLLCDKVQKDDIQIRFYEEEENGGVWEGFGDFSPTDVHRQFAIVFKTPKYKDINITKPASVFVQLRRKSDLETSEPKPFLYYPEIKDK
Sequence,binding signal (GST-Ap-NF-kB RHD),binding signal [1],binding signal [2],binding signal (GST-Co-NF-kB),binding signal (GST-Dm-Relish),binding signal (GST-Aq-NF-kB),binding signal (GST-Hu-p50)
CCGATTAACATCAATTTTCCCCCTGATGTTAATCGGGTCTTGATTCGCTTGACGCTGCTG,7.68 z-score,8.57 z-score,11.2 z-score,12 z-score,4.81 z-score,6.79 z-score,7.47 z-score
CCGATTAACATCAGGAGCCCCCCTGATGTTAATCGGGTCTTGATTCGCTTGACGCTGCTG,5.02 z-score,3.27 z-score,2.66 z-score,2.66 z-score,6.02 z-score,5.04 z-score,4.41 z-score
CCGATTAACATCAATCCCCACATTGATGTTAATCGGGTCTTGATTCGCTTGACGCTGCTG,3.58 z-score,4.03 z-score,3.93 z-score,2.61 z-score,2.63 z-score,2.58 z-score,3.86 z-score
CCGATTAACATCAGGATTTCCCATGATGTTAATCGGGTCTTGATTCGCTTGACGCTGCTG,3.95 z-score,5.23 z-score,4.48 z-score,3.18 z-score,5.84 z-score,5.27 z-score,3.73 z-score
CCGATTAACATCAAGTCTCCCCCTGATGTTAATCGGGTCTTGATTCGCTTGACGCTGCTG,6.67 z-score,5.33 z-score,7.25 z-score,8.63 z-score,2.82 z-score,4.5 z-score,5.75 z-score
CCGATTAACATCAATCCTCCCCCTGATGTTAATCGGGTCTTGATTCGCTTGACGCTGCTG,5.52 z-score,4.44 z-score,5.85 z-score,8.24 z-score,2.9 z-score,4.98 z-score,4.83 z-score
CCGATTAACATCAAGGGGGGGCGTGATGTTAATCGGGTCTTGATTCGCTTGACGCTGCTG,4.19 z-score,4.66 z-score,4.86 z-score,3.83 z-score,3.7 z-score,4.52 z-score,4.17 z-score
CCGATTAACATCAAGGGAGTTCCTGATGTTAATCGGGTCTTGATTCGCTTGACGCTGCTG,4.53 z-score,4.56 z-score,2.92 z-score,1.22 z-score,5.02 z-score,5.71 z-score,3.7 z-score
CCGATTAACATCAGGGGATTACCTGATGTTAATCGGGTCTTGATTCGCTTGACGCTGCTG,9.27 z-score,10.5 z-score,9.69 z-score,3.93 z-score,9.7 z-score,9.77 z-score,6.76 z-score
CCGATTAACATCAGGGGACTACCTGATGTTAATCGGGTCTTGATTCGCTTGACGCTGCTG,7.56 z-score,5.88 z-score,4.89 z-score,2.47 z-score,7.3 z-score,7.36 z-score,4.79 z-score
CCGATTAACATCAAGAACCCCCGTGATGTTAATCGGGTCTTGATTCGCTTGACGCTGCTG,6.68 z-score,4.55 z-score,5.31 z-score,3.25 z-score,8.39 z-score,5.21 z-score,5.41 z-score
CCGATTAACATCAGGGGGTTCCATGATGTTAATCGGGTCTTGATTCGCTTGACGCTGCTG,7.79 z-score,5.3 z-score,5.6 z-score,1.97 z-score,9.47 z-score,6.05 z-score,5.73 z-score
CCGATTAACATCAGAATTACCCCTGATGTTAATCGGGTCTTGATTCGCTTGACGCTGCTG,4.43 z-score,5.36 z-score,5.04 z-score,5.87 z-score,2.94 z-score,5.49 z-score,4.69 z-score
CCGATTAACATCAGAACTTCCCCTGATGTTAATCGGGTCTTGATTCGCTTGACGCTGCTG,7.33 z-score,9 z-score,7.95 z-score,6.75 z-score,7.85 z-score,7.57 z-score,6.4 z-score
CCGATTAACATCAGAAAGTCCCCTGATGTTAATCGGGTCTTGATTCGCTTGACGCTGCTG,8.98 z-score,9.38 z-score,8.58 z-score,3.84 z-score,9.11 z-score,7.8 z-score,7.42 z-score
CCGATTAACATCAGAGACTTCCCTGATGTTAATCGGGTCTTGATTCGCTTGACGCTGCTG,1.92 z-score,2.44 z-score,2.19 z-score,1.11 z-score,1.95 z-score,3.32 z-score,1.57 z-score
CCGATTAACATCAGGGGGTTACCTGATGTTAATCGGGTCTTGATTCGCTTGACGCTGCTG,8.27 z-score,6.63 z-score,5.92 z-score,4.04 z-score,9.18 z-score,8.61 z-score,5.51 z-score
CCGATTAACATCAAATTTCCCATTGATGTTAATCGGGTCTTGATTCGCTTGACGCTGCTG,2.36 z-score,4.83 z-score,4.27 z-score,3.32 z-score,2.68 z-score,4.29 z-score,3.86 z-score
CCGATTAACATCAGAAATTCCCCTGATGTTAATCGGGTCTTGATTCGCTTGACGCTGCTG,9.89 z-score,12.3 z-score,13.2 z-score,8.74 z-score,8.87 z-score,8.89 z-score,7.96 z-score
